# Shown are actives, neighbours in structure and some others; about 10% of the full set was active somewhere.
# FLuc inh – Firefly luciferase inhibition profiling of diverse chemical library using quantitative high-throughput screening | Luciferin 4-monooxygenase (Photinus pyralis), P08659 | AID 1347043, 2019 | purified P. pyralis luciferase, luminescence, biochemical | 2.5% of 76,000 active | Potency, µM (top dose mostly 115 µM), hits mostly inhibitors; further: nearly all actives have a fitted effect of over 65% in size
#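 Purified 10nM P. pyralis luciferase with 10uM D-luciferin and 10uM ATP in 50mM Tris acetate pH 7.5, 10mM Mg acetate, 0.01% Tween-20, 0.05% BSA. qHTS titration; luminescence read by CCD imager.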
# hNpr1 antagonist – Natriuretic polypeptide receptor (hNpr1) antagonism - Primary qHTS; 1.6% of 76,000 active; HEK293 hNpr1 GloSensor cGMP, ANP-stimulated luminescence; AID 1347048, 2019; Potency, µM (titrated, usually from 46.3 µM), without a hit: top-dose activity change, negative = inhibition, most hits filed as inhibitors; calls by dose curve; further: nearly all actives have a fitted effect of over 60% in size
#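 HEK293 cells stably expressing human Npr1 and cGMP GloSensor pGS-40F, loaded 2 h with 2% GloSensor reagent, given compound 30 min at room temperature. Luminescence read before and 20 min after 0.1 nM hNppA.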
# 3T3 cytotox – Cytotoxic Profiling in NIH 3T3 Cell Line of Diverse Libraries Using Quantitative High-Throughput Screening; AID 1345082, 2018; Potency, µM (top dose mostly 96.7 µM), inactives show top-dose activity change, negative = cytotoxicity, actives largely listed as inhibitors; NIH 3T3 viability, CellTiter-Glo ATP luminescence, 48-72 h; 4.3% of 94,000 active; further: nearly all actives have a fitted effect of over 55% in size
#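 Luminescent ATP readout (CellTiter-Glo, 10 min RT) after 48 or 72 hr compound exposure of NIH 3T3 cells seeded at 400 cells/well in 1536-well format; quantitative HTS.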
# GPT2 inh – Primary qHTS assay for inhibitors of Glutamate pyruvate transaminase 2 (GPT2); Alanine aminotransferase 2 (Homo sapiens), Q8TD30; Recombinant GPT2, coupled pyruvate oxidase/HRP Amplex Red fluorescence; Potency, µM (series often up to 57.7 µM), for the others: top-dose activity change, negative = inhibition, hits mostly inhibitors; 0.25% of 100,000 active; AID 1671188, 2021; further: nearly all actives have a fitted effect of over 60% in size
# Target sequence (Q8TD30 whole entry, looked up): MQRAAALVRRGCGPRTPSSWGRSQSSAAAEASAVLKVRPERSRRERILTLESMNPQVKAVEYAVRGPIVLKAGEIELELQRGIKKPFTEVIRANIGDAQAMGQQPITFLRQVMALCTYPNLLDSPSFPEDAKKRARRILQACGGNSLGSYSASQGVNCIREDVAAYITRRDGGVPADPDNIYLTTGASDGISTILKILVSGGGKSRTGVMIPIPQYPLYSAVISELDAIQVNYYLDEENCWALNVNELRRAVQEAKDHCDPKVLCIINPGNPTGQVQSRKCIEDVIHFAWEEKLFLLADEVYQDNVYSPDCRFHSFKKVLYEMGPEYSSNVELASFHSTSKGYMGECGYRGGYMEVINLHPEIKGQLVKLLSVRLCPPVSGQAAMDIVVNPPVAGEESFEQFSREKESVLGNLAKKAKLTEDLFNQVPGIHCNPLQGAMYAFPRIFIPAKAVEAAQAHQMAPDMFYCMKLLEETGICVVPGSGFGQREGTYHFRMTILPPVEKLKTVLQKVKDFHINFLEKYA
#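 Inhibition is scored from Amplex Red fluorescence generated when pyruvate oxidase and HRP act on pyruvate released by GPT2. Reactions contain 10ng/uL enzyme, 250uM a-KG and 2mM L-alanine and run 30 min at room temperature.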
# HEK293 tox – Cytotoxic Profiling in HEK 293 Cell Line of Diverse Libraries Using Quantitative High-Throughput Screening; AID 1345083, 2018; HEK 293 viability, ATP luminescence (CellTiter-Glo), 48-72 h; Potency, µM (series often up to 115 µM), for inactives: at the top dose activity change, negative = cytotoxicity, actives largely listed as inhibitors; 6.6% of 94,000 active; further: nearly all actives have a fitted effect of over 60% in size
#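 HEK 293 seeded at 250 cells/well receive compound via pintool. After 48 or 72 hr at 37 degree Celsius, 5% CO2 and 95% humidity, CellTiter-Glo is dispensed and luminescence read following 10 min at room temperature.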
# Starred values were filed as active, the others as inactive; i = inactive; ? = inconclusive; · = no result shown; ! = not active in a repeat; [ ] = dose if it differs, or a comment. Unless noted, the call rests on the fitted dose curve; in most records, active means well fitted curve in the direction sought with a large enough effect; inconclusive means small, poorly fitted or top-dose-only effect, or another doubt; inactive means no such curve, though single readings can be large; an effect the other way counts as inactive or inconclusive. On the % scale 0 is the no-effect control and ±100 the full control effect; potency means the concentration at half of the fitted maximal effect.
SMILES,FLuc inh,hNpr1 antagonist,3T3 cytotox,GPT2 inh,HEK293 tox
COCC(=O)N[C@H]1C[C@@H](c2nc(-c3ccc(F)cc3)no2)N(C)C1,i,-2.6%[70.6 µM],-5.4%[174 µM],i,-3.9%[172 µM]
CCOc1ccc(NC(=O)c2cc(-c3ccc[nH]3)n[nH]2)cc1,7.08µM*,2.7%,0.9%,4.4%,5.6%
CN(C)c1cccc(Oc2nnnn2[C@H]2CO[C@H]3[C@@H]2OC[C@@H]3NC(=O)Nc2cccc3ccccc23)c1,i,-10.9%,-25.6%,i,?
O=C(CCC[C@H]1NC[C@@H]2C[C@H]1CN(Cc1ccccc1)C2)Nc1ccc2c(c1)OCCO2,44.7µM*,0.6%,-6.2%,-9.5%,-13.0%
Cc1ccccc1CNC[C@H]1Cn2cc(-c3ccccc3)nc2CO1,i,4.4%[70.6 µM],?,-2.6%[88.5 µM],100µM*
C[C@H]1CCCN1C(=O)c1nnc(COc2ccc(F)c(F)c2)n1-c1cccnc1,i,-4.6%[70.6 µM],25.1µM*,-8.2%[88.5 µM],?
O=C(NCc1cccnc1)c1nc(-c2ccccc2)cc2[nH]ccc12,i,-3.0%[70.6 µM],?,-4.1%[88.5 µM],89.1µM*
O=C(NCCCc1ccccc1)c1n[nH]c2c1CN(C(=O)c1ccc3c(c1)OCO3)CC2,·,·,35.5µM*,?,?
COc1ccc(C(=O)N2CCc3ccc(C(=O)NCc4cccc(OC)c4)cc32)cc1,i,2.0%,?,i,79.4µM*
CC1(c2cccnc2)N(CC2CC2)C(=O)OC12CCN(C(=O)c1cccc(O)c1)CC2 (centres undefined),i,-1.2%[70.6 µM],35.5µM*,-7.1%[88.5 µM],i
COc1cccc(-c2cc(C(=O)Nc3cccc(C(F)(F)F)c3)c3cnn(C)c3n2)c1,·,·,?,·,31.6µM*
c1cnc2nc(-c3ccncc3)[nH]c2c1,i,-2.1%[70.6 µM],?,-8.8%[88.5 µM],-19.8%[230 µM]
COc1cccc([S+](=O)([O-])N2CCc3nc(C(C)C)nc(-c4ccc(Cl)cc4)c3CC2)c1,·,·,1.5%,-4.6%,-15.4%
O=C(Cc1ccc(N(Cc2ccccc2)C(=O)c2ccco2)cc1)NCC1CCCO1 (centres undefined),i,1.7%,-8.2%,i,-3.3%
O=C(Nc1ccccc1F)C1CCCCN1Cc1ccc(-c2cccs2)cc1 (centres undefined),·,·,?,-3.9%,?
CC(C)c1nc(-c2ccc(OC3CCN(C(=O)C4(c5ccccc5)CC4)C3)cc2)no1 (centres undefined),i,?,?,i,44.7µM*
O=C(NC1CC1)c1ccc2oc(-c3ccncc3Cl)nc2c1,·,·,-24.7%[138 µM],1.3%[88.5 µM],-34.6%[172 µM]
CN(Cc1ccc(F)cc1)Cc1cnc(S(C)(=O)=O)n1CCCc1ccccc1,i,0.0%,?,-23.0%,20µM*
COC(=O)c1ccc2nc(C[C@@H]3C[C@@H](C(C)C)[C@H](CNC4CCN(C(C)=O)CC4)C=C3C)[nH]c2c1,i,0.5%,?,i,?
CCc1ccc(NC(=O)Cn2c(-c3ccccc3)nc(C)c(CCO)c2=O)cc1,i,-25.4%,39.8µM*,-23.4%,39.8µM*
COc1ccc(NC(=O)N2CC(Oc3ccc(-c4nc(-c5ccccc5)no4)cc3)C2)cc1,1.41µM*,-29.4%,-2.7%,-8.5%,?
COCCCNC(=O)c1cc(C2CC2)nc2c1c(C1CCCN1)nn2-c1ccccc1 (centres undefined),·,·,?,i,?
COc1ccnc(-c2nnc3ccc(NC4CCOCC4)nn23)c1,i,-1.7%[70.6 µM],79.4µM*,-0.2%[88.5 µM],-24.9%[172 µM]
CC(C)NC(=O)C[C@@H]1c2nc(NC(=O)c3ccc(C(C)(C)C)cc3)sc2C[C@@H]2[C@](C)(CO)[C@H](O)CC[C@]21C,?,4.7%,50.1µM*,-9.9%,39.8µM*
Cc1ccc(C(=O)N2CCC(c3nc(C4CCOCC4)no3)CC2)cn1,i,10.0%,-12.1%,i,-3.8%
SMILES,FLuc inh,hNpr1 antagonist,3T3 cytotox,GPT2 inh,HEK293 tox
Cc1ccc(OCc2nc(C3CCCN3C(=O)NCC(C)C)no2)cc1 (centres undefined),·,·,-21.8%,i,-12.4%
O=C(NC1CCCCCC1)c1ccc2oc(-c3ccncc3)nc2c1,·,·,-24.4%,-15.6%,35.5µM*
COc1ccc(NC(=O)C2(C)CN(C)Cc3ccc(NCc4ccccc4)nc32)cc1 (centres undefined),i,-17.0%[70.6 µM],44.7µM*,0.6%[88.5 µM],?
COc1ccc(-c2ccnc3nc(CCc4ccccc4)nn23)c(F)c1,i,4.9%,?,-7.2%,?
C[S+](=O)([O-])N1CCC(Cn2ccc3c(N4CCOCC4)nc(-c4cccnc4)cc32)CC1,i,-7.1%,7.08µM*,4.8%,-18.1%
CCN1c2cc(C(=O)Nc3ccc(C(=O)OC)cc3)ccc2C(=O)N2CCCCCC21 (centres undefined),i,-0.2%,?,2.2%,44.7µM*
CC(C)(C)C(=O)N[C@H]1C[C@@H](Cc2cc(COc3ccccc3)on2)C1(C)C,i,-23.3%[70.6 µM],?,-17.9%[88.5 µM],?
O=C(NCCNC(=O)c1ccc(-c2cccc(C(F)(F)F)c2)cc1)c1ccncc1,·,·,?,·,39.8µM*
Cc1cccc(CC(=O)N2CCC(Cc3nc(-c4cnccn4)no3)CC2)c1,i,1.2%,-11.5%,i,9.9%
CCC(=O)N[C@H]1CC[C@H](C(=O)N(C)c2ccc(-c3nc4ccccc4o3)cc2)C1,·,·,·,i,·
Cc1ccc(C(=O)N2CCC3(CC2)c2[nH]c4ccccc4c2CCN3C)cn1,i,2.4%,-25.5%,-0.1%,-29.9%
COc1ccc(CC(=O)Nc2ccc3ncnc(N4CCCCC4)c3c2)c(Cl)c1,i,-18.3%,?,i,?
Cc1ccccc1CN1CCc2nc(C(=O)Nc3ccccc3)oc2CC1,?,10µM*,?,1.0%[88.5 µM],39.8µM*
O=C(NCC1CCCO1)c1ccc2oc(-c3ccc(C(F)(F)F)cc3)nc2c1 (centres undefined),i,?,-19.9%,?,17.8µM*
CC1(C(=O)NCc2ccc(F)cc2)COCc2cnc(Nc3ccccc3)nc21 (centres undefined),i,?,?,4.7%[88.5 µM],79.4µM*
O=C(Nc1ccc2c(c1)OCCO2)N1CCC(Cc2nncn2-c2ccccc2)CC1,·,·,-25.3%,i,1.9%

# Source: PubChem BioAssay
